Bioassay records: PubChem BioAssay, National Center for Advancing Translational Sciences (NCATS)
Most compounds without a hit are left out; they make up all but 19% or so of the library.
IL1B secr inh: inflammasome signaling inhibition, IL-1 beta readout; THP-1 LPS/ATP IL-1B secretion, AlphaLISA, 16 h; active compounds read low; activity change, % at 57.5 µM; 4.7% of 360,000 active; in the data active means activity change below about -50%; inconclusive means mostly about -30% to -49%
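THP-1 cells pretreated 1 hr with compounds (up to 57.5 uM final), then stimulated with LPS (250 ng/mL final) plus ATP (1.25 mM final); secreted IL-1B measured by AlphaLISA after 16 hr, decreased signal indicating inhibition.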
HT1080 IDH1KD tx: kills HT-1080 cells with IDH1 knockdown; HT-1080 IDH1 knockdown viability, ATP luminescence, 48 h; Potency, µM (series often up to 46.1 µM), hits mostly cytotoxic; 2% of 360,000 active; AID 686971
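Using the IDH1-knockdown HT-1080 line run in the same batch and compound series as the NT line, viability after 48 h at 37 °C was determined by CellTiter-Glo luminescence and expressed as % activity.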
DT40 TDP1 CPT: growth inhibition of DT40 Tdp1-/-;hTDP1 cells with camptothecin (screen for TDP1 inhibitors) | Potency, µM (doses to about 46.2 µM), usual class: inhibitors | chicken DT40 Tdp1-/-;hTDP1 cells + 20 nM CPT, ATP luminescence, 48 h | 12% of 420,000 active; further: nearly all actives have a fitted effect of over 55% in size
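Chicken DT40 Tdp1-/- cells stably complemented with human TDP1 were seeded at 400 cells/well in medium containing 20 nM camptothecin, exposed to pin-transferred compounds, and grown at 37 °C for at least 48 hr. Viability was read as ATP luminescence.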
DT40 TDP1 no CPT: qHTS for Inhibitors of human tyrosyl-DNA phosphodiesterase 1 (TDP1): qHTS in cells in absence of CPT. Potency, µM (titrated, usually from 46.2 µM), usual class: inhibitors. 15% of 420,000 active. AID 686978, 2013. DT40 Tdp1-/- hTDP1 cells, no CPT, ATP luminescence, 48 h; further: nearly all actives have a fitted effect of over 55% in size
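Seeded 400 DT40-hTDP1 cells/well (vehicle DMSO, no 20 nM CPT); pinned compounds; ≥48 hr at 37 °C; CellTiter-Glo luminescence as viability measure.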
HT1080-NT tox: kills 2HG-producing HT-1080-NT fibrosarcoma cells; Potency, µM (doses to about 46.1 µM), hits mostly cytotoxic; 1.6% of 360,000 active; AID 686970; HT-1080-NT fibrosarcoma viability, CellTiter-Glo ATP luminescence, 48 h;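 further: NT is the 2HG producing partner of a matched IDH1 knockdown line; nearly all actives have a fitted effect of over 55% in size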
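Viability by CellTiter-Glo luminescence after 48 h compound exposure at 37C of HT-1080-NT cells (750/well, RPMI, 5% FBS). % activity scaled between DMSO wells and medium-only wells, then curve-fitted and categorized by curve class.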
Hits are given with their value; . = inactive; ? = inconclusive; / = not tested or not shown. Unless noted, the call rests on the fitted dose curve; in most records, active means well fitted curve in the direction sought with a large enough effect; inconclusive means small, poorly fitted or top-dose-only effect, or another doubt; inactive means no such curve, though single readings can be large; an effect the other way counts as inactive or inconclusive.

SMILES	IL1B secr inh	HT1080 IDH1KD tx	DT40 TDP1 CPT	DT40 TDP1 no CPT	HT1080-NT tox
N#CC1=C(N)Oc2c(ccc3cccnc23)C1c1ccccc1 (stereo not drawn)	.	?	5.17µM	4.11µM	?
COCC(C)OC(=O)c1c(N)n(-c2ccc(OC)c(OC)c2)c2nc3ccccc3nc12 (stereo not drawn)	.	.	.	.	.
O=C(Oc1ccc(C(=S)N2CCOCC2)cc1)c1ccccc1F	.	.	.	.	.
Cc1c(C)n(Cc2ccccc2)c2ccc(C(=O)N3CCN(c4ccc(F)cc4)CC3)cc12	/	/	?	16µM	/
Cc1cc(C)cc(Nc2nc(-c3ccc(S(=O)(=O)N4CCCC4)cc3)cs2)c1	?	?	8.2µM	7.3µM	?
O=C(COC(=O)CCc1ccc(S(=O)(=O)N2CCOCC2)cc1)NCc1ccc(Cl)cc1	.	.	.	.	.
Cc1ccc(S(=O)(=O)c2c(C(=O)c3ccccc3)cnc3cc4c(cc23)OCCO4)cc1	-61.1	.	?	20.6µM	.
CCc1c(C)nc2ncnn2c1N1CCN(S(=O)(=O)c2ccc(OC)cc2)CC1	.	.	3.7µM	5.8µM	.
N=c1n(CCN2CCOCC2)c2ccccc2n1Cc1ccccc1Br	.	.	?	?	.
Clc1cccc(CNc2ccn3nc(-c4ccco4)cc3n2)c1	.	.	.	.	.
C(#Cc1ccccc1)C[N+]1(CC#Cc2ccccc2)CCCCC1	-86.3	?	1.84µM	1.46µM	?
Cc1ccc(S(=O)(=O)NCC(c2ccco2)N2CCc3ccccc3C2)cc1 (stereo not drawn)	.	.	23µM	?	.
Cn1cc(Br)c(C(=O)N/N=C/c2cc3ccccc3nc2Cl)n1	.	.	?	20.6µM	.
CCCn1c(COc2cccc(C)c2)nc2ccccc21	/	/	?	21µM	/
CCN1CCN(CCCNC(=O)c2cnn(-c3ccccc3Cl)c2C2CCN(C(=O)OC(C)(C)C)CC2)CC1	/	/	?	.	/
CC1(C)CC(=O)C(C2C3=C(CC(C)(C)CC3=O)Oc3ccc4ccccc4c32)C(=O)C1 (stereo not drawn)	-71.6	.	.	?	.
CCCOc1ccc(Oc2ccc(S(=O)(=O)N3CCN(C)CC3)cn2)cc1	.	.	.	?	.
Cc1nc2nc(C)c(NS(=O)(=O)c3ccc(C4CCCCC4)cc3)c(=O)n2[nH]1	.	.	.	.	.
Cc1ccc(S(=O)(=O)NC(CC(=O)OCc2ccccc2)C(=O)OCc2ccccc2)cc1 (stereo not drawn)	.	.	.	?	.
COc1cccc(N2CCN(C(=O)c3cccc(NC(=O)c4nsc5ccccc45)c3)CC2)c1	/	/	?	21µM	/
COc1cccc(C(C(=O)NCC2CCCO2)N(C(=O)Cn2nnc3ccccc32)c2ccc(NC(C)=O)cc2)c1OC (stereo not drawn)	.	.	.	.	.
COc1ccc(C(=O)c2cnc3ccc(C)cc3c2S(=O)(=O)c2ccccc2)cc1	/	/	16.4µM	18.4µM	/
CSC(=S)N/N=C(\C)c1ccc(Br)cc1	.	.	?	2.9µM	.
Cc1ccc2c(c1)C1CN(C)CCC1N2S(=O)(=O)c1ccc(C#N)cc1 (stereo not drawn)	.	.	.	.	.
CCNC(=S)Nc1cc(OC)c(NC(=O)c2ccco2)cc1OC	.	.	.	.	.
SMILES	IL1B secr inh	HT1080 IDH1KD tx	DT40 TDP1 CPT	DT40 TDP1 no CPT	HT1080-NT tox
COc1ccccc1-c1ccc([C@@H]2C[C@H]3[C@H](CON3C)CN2C(=O)c2ccco2)cc1	.	.	.	?	.
Cc1cc(C)c(NC(=O)CSc2ccc(-c3sc(-c4ccccc4)nc3C)nn2)c(C)c1	/	/	23µM	15µM	/
NC(c1csc(Nc2ccc(C(=O)NCCCO)cn2)n1)c1ccccc1Cl (stereo not drawn)	.	.	.	.	.
Oc1ccccc1C=Nc1ccccc1-c1nc2ccccc2[nH]1	.	?	?	16µM	.
COC(=O)CN1C2=NCCCN2c2ccccc21	.	.	.	.	.
CCn1c(O)c(N=NC(=O)CNc2ccc(C)cc2)c2ccccc21	?	.	.	?	.
O=c1[nH]ncc(N/N=C\c2cccs2)c1Cl	.	.	.	.	.
C(=N\Nc1nncc2ccccc12)/c1ccccn1	.	5.2µM	2.3µM	2.9µM	?
CCCCc1ccc(NC(=O)CSc2nc3ncccc3[nH]2)cc1	.	.	2.59µM	1.16µM	.
CC(=O)c1cccc(-c2ccnc3c2CC(C(=O)NCc2ccco2)O3)c1 (stereo not drawn)	.	1.3µM	0.82µM	0.82µM	?
Cc1ccc(NC(=O)CC(=O)c2ccc([N+](=O)[O-])cc2)cc1S(=O)(=O)Nc1cccc(Cl)c1	.	?	.	.	.
OC(c1ccc(F)cc1)C(CN1CCOCC1)c1ccccc1 (stereo not drawn)	.	.	.	?	.
COc1ccc(Cl)cc1-c1cc(C(=O)N[C@H](C)c2ccccc2)[nH]n1	.	.	2.59µM	3.66µM	?
COCc1cc(C)nc(SCC(=O)Nc2nc(C)cs2)c1C#N	.	.	?	16µM	?
COC(=O)C1=C(COc2ccccc2)NC(=O)NC1c1ccc2ccccc2c1 (stereo not drawn)	.	?	?	23.1µM	?
COc1ccc(F)cc1S(=O)(=O)NCCCn1ccnc1	.	.	.	.	.
Cc1cccc(C)c1NC(=O)C(C1CC1)n1c(=O)c(-c2ccco2)nc2ccccc21 (stereo not drawn)	.	.	?	?	.
Nc1c(C(=O)Nc2ccccc2)c2nc3ccccc3nc2n1CCCN1CCOCC1	-78	18µM	?	?	23µM
CCCNC(=O)Cn1c(=O)/c(=C\c2ccc(-c3cccc([N+](=O)[O-])c3)o2)s/c1=C\C(=O)C(C)(C)C	.	.	23µM	23µM	.
COc1ccc(NC(=O)CSc2nnnn2C2CCCC2)cc1S(=O)(=O)N1CCOCC1	.	.	.	.	.
O=C(c1ccc2c(c1)N(Cc1ccc(Cl)cc1)C(=O)c1ccccc1S2(=O)=O)N1CCC(Cc2ccccc2)CC1	/	/	10µM	18µM	/
O=C(O)/C=C/C(=O)N(Cc1ccccc1)Cc1ccco1	.	.	.	.	.
COc1ccc(CCNC(=O)CCc2cc(OC)c(OC)c(OC)c2)cc1	.	.	.	.	.
Cn1c(C(=O)NCc2ccc(F)cc2)cc2cc(S(=O)(=O)N3CCCCC3)ccc21	/	/	23µM	12µM	/
Cc1ccc(C(=O)N/C(=C\c2ccccc2)C(=O)NCCN2CCOCC2)cc1	.	.	.	.	.
